An excerpt weighted towards active compounds, which were near 2.8% of everything screened.
PG9 binder: PG9 antibody binding by small molecule; TR-FRET gp120-PG9 antibody binding; inhibition, % at 6.7 µM; hit rate 0.43% among 360,000; in the data active = inhibition above about 8.5%
NR1D1 modulator: modulates human Rev-erb alpha binding to DNA; P20393; Rev-erbα–FITC-DNA binding, fluorescence polarization, 90 min; activity, % at 10 µM; hit rate 0.79% among 370,000; AID 1259318;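 active = activity above about 14%, limit read from the data; passing the limit was not always enough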
KLK7 zymogen act: proKLK7 (human) activation, primary screen; P49862; purified proKLK7, EDANS-DABCYL substrate fluorescence; 100% is mature enzyme control, 0% vehicle; activation, % at 7 µM; hit rate 0.9% among 370,000; AID 652039;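 active = activation above the mean of all tested compounds plus 3 SD, computed per campaign excluding outliers beyond control limits, cut at about 13% in these data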
Target sequence (P49862 whole entry, looked up): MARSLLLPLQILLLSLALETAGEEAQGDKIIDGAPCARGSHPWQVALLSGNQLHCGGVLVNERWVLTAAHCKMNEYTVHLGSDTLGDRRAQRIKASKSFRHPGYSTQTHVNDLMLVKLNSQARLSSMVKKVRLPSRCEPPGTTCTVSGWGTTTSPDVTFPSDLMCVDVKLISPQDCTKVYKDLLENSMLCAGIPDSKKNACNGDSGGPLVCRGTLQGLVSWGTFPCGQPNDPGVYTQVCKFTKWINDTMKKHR
PP1 counter: counter-screen for PP5 inhibitors: inhibitors of human PP1-alpha | hit rate 0.9% among 320,000 | inhibition, % at 6.7 µM | AID 2235 | purified PP1alpha, OMFP fluorescence;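 active = inhibition above the mean inhibition of all tested compounds plus 3 SD, computed separately for each screening campaign, cut at about 15% in these data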
Target sequence (P62136 whole entry, looked up): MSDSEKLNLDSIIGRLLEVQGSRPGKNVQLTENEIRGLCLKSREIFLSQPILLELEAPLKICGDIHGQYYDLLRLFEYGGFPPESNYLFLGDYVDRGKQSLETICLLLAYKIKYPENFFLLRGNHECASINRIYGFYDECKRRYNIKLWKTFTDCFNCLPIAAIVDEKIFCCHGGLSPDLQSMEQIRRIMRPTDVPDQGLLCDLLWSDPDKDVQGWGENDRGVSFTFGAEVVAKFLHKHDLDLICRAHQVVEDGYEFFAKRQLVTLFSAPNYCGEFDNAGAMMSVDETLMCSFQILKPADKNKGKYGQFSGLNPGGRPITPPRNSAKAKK
PP5 primary: inhibitors of human protein phosphatase 5 (PP5) | P53041 | purified PP5c, OMFP substrate fluorescence | inhibition, % at 6.7 µM | hit rate 0.18% among 320,000 | AID 1987;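 active = inhibition above the campaign's mean inhibition across all tested compounds plus 3 SD, cut at about 9.5% in these data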
GASC-1 inh: blocks human GASC-1 demethylase activity; inhibition, % at 2.35 µM; GST-JMJD2C(1-420) H3K9me3 demethylation, DELFIA europium; Q9H3R0; AID 2099; hit rate 0.069% among 330,000;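 active = more than half of a compound's replicate wells show inhibition beyond 50%, single wells judged on their own value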;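 also: signal counts dimethyl H3K9 product captured on neutravidin plate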
PP1 inh confirm: confirmation of human PP1 phosphatase inhibitors; hit rate 52% among 1,900; shares compounds with PP1 counter; purified PP1alpha, OMFP substrate fluorescence; inhibition, % at 6.7 µM;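 active = mean PP1 inhibition above a set limit taken from the earlier primary screen, cut at about 15% in these data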
PP5 inh counter: PP5 phosphatase inhibition, counter-screen for PP1 inhibitors; inhibition, % at 6.7 µM; hit rate 4% among 1,900; AID 2360; shares compounds with PP1 counter; purified PP5c, OMFP fluorescence;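 active = mean PP5 inhibition over triplicate wells above about 9.5% taken from the earlier PP1 screen, limit read from the data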
PG9 binder conf: PG9 antibody binding, confirmed. shares compounds with PG9 binder. TR-FRET PG9 antibody binding, biochemical. inhibition, % at 6.7 µM. hit rate 90% among 1,500. AID 651571; in the data active = inhibition above about 9%
PGV04 counter: binds control antibody PGV04 in PG9 binder counter-screen; inhibition, % at 6.7 µM; shares compounds with PG9 binder; AID 651604; TR-FRET PGV04 antibody-gp120 binding, biochemical; hit rate 95% among 1,500; in the data active = inhibition above about 9.5%
KLK7 act conf: proKLK7 activation, confirmation | shares compounds with KLK7 zymogen act | purified proKLK7, EDANS-DABCYL substrate fluorescence; scaled: vehicle 0, mature enzyme 100 | activation, % at 7 µM | hit rate 68% among 3,200 | AID 686949;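 active = activation, as change over the incubation, above the mean of all tested compounds plus 3 SD, cut at about 13% in these data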
EDANS interfere: optically interferes with EDANS-DABCYL signal, flagging KLK7 hits. hit rate 80% among 3,200. activation, % at 7 µM. EDANS-DABCYL substrate fluorescence interference, no enzyme, 4 h; solvent 0%, active enzyme control 100%. AID 686952. shares compounds with KLK7 zymogen act;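 active = activation above the all-compound mean plus 3 SD, ignoring values outside control-based bounds, cut at about 4.8% in these data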;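 also: value is the 4 h activation minus the activation read at time zero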
Rev-erbA confirm: Rev-erb alpha (human) modulation, hit confirmation; hit rate 61% among 3,000; AID 1259319; activation, % at 25 µM; shares compounds with NR1D1 modulator; Rev-erb alpha FITC-DNA binding, fluorescence polarization, 90 min;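 active = activation at or above a set limit, or at least 3 SD above the negative control mean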
Each line names hits and unclear results; the compound was inactive in the other large screens (follow-up assays come after a bar, where shown).

CC(C)C(C(=O)NC(C)(C)C)N1C(=O)CN=C(c2ccccc2)c2ccccc21 (stereo unspecified)	none (no result: PG9 binder, PP1 counter, PP5 primary, GASC-1 inh)
Oc1ccccc1-c1ccccc1	none (no result: PG9 binder, KLK7 zymogen act, PP1 counter, PP5 primary, GASC-1 inh)
CC1Oc2cc3c(-c4c(O)cc(O)c5c(O)c6c(cc45)OC(C)C(C)C6=O)c(O)cc(O)c3c(O)c2C(=O)C1C (stereo unspecified)	PP1 counter 57 (no result: PG9 binder, NR1D1 modulator, KLK7 zymogen act) | PP1 inh confirm 25 | PP5 inh counter inactive
O=C(O)C1C2CCC(O2)C1C(=O)Nc1ccc(Cl)cc1 (stereo unspecified)	PP1 counter 63, PP5 primary 69 | PP1 inh confirm 18 | PP5 inh counter 26
CN(C)C1C(=O)C(C(N)=O)=C(O)C2(O)C(=O)C3=C(O)c4c(O)cccc4C(C)(O)C3C(O)C12 (stereo unspecified)	PP1 counter 33 | PP1 inh confirm inactive | PP5 inh counter inactive
CC(C)C(Br)C(=O)NC(N)=O (stereo unspecified)	none (no result: PG9 binder, KLK7 zymogen act, PP1 counter, PP5 primary, GASC-1 inh)
CCCOC(=O)COc1cc(C)cc2oc(=O)c3c(c12)CCC3	PG9 binder 9.9 | PG9 binder conf 23 | PGV04 counter 30
O=C(CN1C(=O)[C@@H](Cc2ccc(O)cc2)N=C(c2ccccc2)c2ccccc21)NC1CCCCC1	none (no result: PG9 binder, PP1 counter, PP5 primary, GASC-1 inh)
CCC1(C)CC(=O)NC(=O)C1	none (no result: PG9 binder, KLK7 zymogen act, PP1 counter, PP5 primary, GASC-1 inh)
CCn1c(O)c(C=Nc2ccc(S(N)(=O)=O)cc2)c(=O)[nH]c1=S	PG9 binder 25 | PG9 binder conf 92 | PGV04 counter 92
CC[C@@H](CO)NC(=O)[C@@H]1C=C2c3cccc4[nH]cc(c34)C[C@H]2N(C)C1	PG9 binder 16, KLK7 zymogen act 19 (no result: PP1 counter, PP5 primary, GASC-1 inh) | PG9 binder conf 21 | PGV04 counter 33 | KLK7 act conf inactive | EDANS interfere inactive
C=C(C=O)CC1CC(O)[C@]2(C)OC3CC4OC5C[C@]6(C)O[C@]7(C)CCC8OC9C[C@]%10(C)OC%11C(C)=CC(=O)OC%11CC%10OC9C[C@@H](C)C8OC7CC6O[C@]5(C)C/C=C\C4OC3CC2O1 (stereo partly specified)	none (no result: PG9 binder, KLK7 zymogen act, PP1 counter, PP5 primary, GASC-1 inh)
O=C1OC(c2ccc(O)c(S(=O)(=O)O)c2)(c2ccc(O)c(S(=O)(=O)O)c2)c2c(Br)c(Br)c(Br)c(Br)c21	none (no result: PG9 binder, KLK7 zymogen act, PP1 counter, PP5 primary, GASC-1 inh)
Cc1cc(OCC(=O)O)c2c3c(c(=O)oc2c1)CCCC3	none
Cn1cc(/C=C2\C(=O)NC(=O)N(c3ccccc3)C2=O)c2ccccc21	PG9 binder 11 | PG9 binder conf inactive | PGV04 counter 20
CCC(CO)NC(=O)C1C=C2c3cccc4[nH]cc(c34)CC2N(C)C1 (stereo unspecified)	PG9 binder 14 | PG9 binder conf 12 | PGV04 counter 15
CC(C)(C)c1ccc(O)cc1	none (no result: PG9 binder, KLK7 zymogen act, PP1 counter, PP5 primary, GASC-1 inh)
O=C(O)C1C2CCC(O2)C1C(=O)NC1CCCCC1 (stereo unspecified)	PP1 counter 73, PP5 primary 76 | PP1 inh confirm 48 | PP5 inh counter 56
CCn1c(O)c(C=Nc2ccc(S(N)(=O)=O)cc2)c(=O)n(CC)c1=S	PG9 binder 54 | PG9 binder conf 69 | PGV04 counter 86
CCOC(=O)CC[C@@H]1CC[C@]2(CCCN(Cc3cccnc3)C2)O1	none (no result: PG9 binder, PP1 counter, PP5 primary, GASC-1 inh)
NC(N)=N/N=C/c1ccc(N(c2ccccc2)c2ccccc2)cc1	PP1 counter 38 | PP1 inh confirm 25 | PP5 inh counter inactive
CCOC(=O)c1c(N)n(CCCOC(=O)c2ccco2)c2nc3ccccc3nc12	KLK7 zymogen act 39 | KLK7 act conf 63 | EDANS interfere 64
Clc1ccc(C(c2ccc(Cl)cc2)n2cc[n+](CC(OCc3ccc(Cl)cc3Cl)c3ccc(Cl)cc3Cl)c2)cc1 (stereo unspecified)	PP1 counter 52 (no result: GASC-1 inh) | PP1 inh confirm 35 | PP5 inh counter inactive
C=C1C(=O)C(C)=C2C(=O)N3Cc4[nH]c5ccccc5c4CC3(C(=O)OC)C12 (stereo unspecified)	none (no result: PG9 binder, PP1 counter, PP5 primary, GASC-1 inh)
CC(C)(C)NC(=O)C1CN=C(c2ccccc2)c2cc(Cl)ccc2N1C(=O)C1CCC1 (stereo unspecified)	none (no result: PG9 binder, PP1 counter, PP5 primary, GASC-1 inh)
CCCCCn1c(=O)c(C(=O)Nc2ccccc2S(N)(=O)=O)c(O)c2ccccc21	PG9 binder 69, NR1D1 modulator 43 | PG9 binder conf 79 | PGV04 counter 83 | Rev-erbA confirm inactive
O=C(Nc1ccc(Cl)cc1)N1CC1	none (no result: PP1 counter, PP5 primary, GASC-1 inh)
NS(=O)(=O)c1ccc(N=Cc2c(O)n(C3CCCCC3)c(=O)n(C3CCCCC3)c2=O)cc1	none
CCCC(=O)N1c2ccc(Cl)cc2C(c2ccccc2)=NCC1C(=O)NC(C)(C)C (stereo unspecified)	none (no result: PG9 binder, PP1 counter, PP5 primary, GASC-1 inh)
CN1C(=O)N(C)C(=O)C2(Cc3cc(N)ccc3N3CCN(c4ccccc4F)CC32)C1=O (stereo unspecified)	PP1 counter 23 | PP1 inh confirm 32 | PP5 inh counter inactive
CN1CCN2c3ccc(N)cc3CC3(C(=O)NC(=O)NC3=O)C2C1 (stereo unspecified)	none (no result: PP1 counter, PP5 primary)
COc1ccc(NC(=O)C2C3CCC(O3)C2C(=O)O)c(OC)c1 (stereo unspecified)	PP1 counter 75, PP5 primary 76 | PP1 inh confirm 29 | PP5 inh counter 46
CC[C@@H](CO)NC(=O)[C@@H]1C=C2c3cccc4c3c(cn4C)C[C@H]2N(C)C1	none
O=c1[nH]c(O)c(/C=C2/C=CC(c3cc(Cl)ccc3Cl)=N2)c(=O)[nH]1	PP1 counter 19 | PP1 inh confirm 47 | PP5 inh counter inactive
COc1ccc(OC)c(CC(=O)O)c1	none
CCn1c(O)c(C=NCc2ccccc2)c(=O)[nH]c1=S	PG9 binder 11 | PG9 binder conf 28 | PGV04 counter 37
COC(=O)C1=C[C@H]([C@@H](C)[C@H](OC)c2ccccc2Br)[C@@H]2[C@H]1c1ccccc1N2C	none (no result: PG9 binder, PP1 counter, PP5 primary, GASC-1 inh)

Compound activity (PubChem)
